Measurements published in the supplement of paper PMC10849652.
About 8,800 targets were measured; listed, in parts, are those with a hit and a random draw of the rest. About 0.5% of all pairs of compound and target were hits. Values without a mark were called inactive.

Experiments:
Test in all cases: log2 fold change, soluble protein after heating vs DMSO (PISA); higher = thermal stabilisation; K562 lysate, 10 uM; active = over 0.2 and 3.5 SD of the protein, either way, in both replicates (recomputed)
ibrutinib = compound: C=CC(=O)N1CCC[C@@H](n2nc(-c3ccc(Oc4ccccc4)cc3)c3c(N)ncnc32)C1 [ibrutinib]
In short: (§1)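 K562 pellets were dounce-homogenised in PBS pH 7.4 with 1 mM MgCl2, and the crude extract at 1 mg/mL protein was treated with 10 μM compound for 30 min. Aliquots were heated for 3 min across 48°C-58°C, pooled, and brought to 0.5% NP-40 at 4°C; soluble protein was the supernatant after 21,000xg for 90 min. Soluble protein was quantified by TMTpro 16plex LC-MS/MS with channel sums equalised, and reported as log2 fold change in thermal stability against DMSO controls, with values from duplicates.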

[1] = compound: CC(=O)c1cnc2ccc(-c3cc(Cl)c(O)c(Cl)c3)nc2c1N[C@H]1CC[C@H](CN(C)C)CC1
In short: as §1

ralimetinib = compound: CC(C)(C)Cn1c(N)nc2ccc(-c3[nH]c(C(C)(C)C)nc3-c3ccc(F)cc3)nc21 [ralimetinib]
In short: as §1

[2] = compound: CC(C)(O)CC(=O)NCCn1ccc2ncnc(Nc3ccc(Oc4cccc(C(F)(F)F)c4)c(Cl)c3)c21
In short: as §1

[3] = compound: CC(C)C1=C2N=C(C=C(N2N=C1)NCC3=CC=CC=C3)NCCCCCCN
In short: as §1

[4] = compound: CC1=C(C(CC(=O)N1)C2=CC=C(C=C2)C(F)(F)F)C(=O)NC3=C(C=C4C(=C3)C=NN4)F
In short: as §1

[5] = compound: CC1=C(C2=C(C=C1)C(=O)C3=CC=CC=C3N2CCCN)C
In short: as §1

[6] = compound: CC1=C(C=C(C=C1)NC(=O)C2=CC(=CC=C2)C(C)(C)C#N)NC3=CC4=C(C=C3)N=CN(C4=O)C
In short: as §1

[7] = compound: CC1=C(C=C(C=C1)NC(=O)C2=CC(=CC=C2)N(C)C)NC(=O)C3=CC=C(C=C3)O
In short: as §1

[8] = compound: CC1=CC=C(C=C1)SC2=C3C=C(SC3=CN=C2)C(=O)N
In short: as §1

vemurafenib = compound: CCCS(=O)(=O)Nc1ccc(F)c(C(=O)c2c[nH]c3ncc(-c4ccc(Cl)cc4)cc23)c1F [vemurafenib]
In short: as §1

[9] = compound: CCCS(=O)(=O)Nc1ccc(F)c(C(=O)c2c[nH]c3ncc(Cl)cc23)c1F
In short: as §1

barasertib = compound: CCN(CCCOc1ccc2c(Nc3cc(CC(=O)Nc4cccc(F)c4)[nH]n3)ncnc2c1)CCOP(=O)(O)O [barasertib]
In short: as §1

[10] = compound: CC[C@@H]1C(=O)N(C)c2cnc(Nc3ccc(C(=O)NC4CCN(C)CC4)cc3OC)nc2N1C1CCCC1
In short: as §1

volasertib = compound: CC[C@@H]1C(=O)N(C)c2cnc(Nc3ccc(C(=O)N[C@H]4CC[C@H](N5CCN(CC6CC6)CC5)CC4)cc3OC)nc2N1C(C)C [volasertib]
In short: as §1

[11] = compound: CCn1c(C(=O)N(C2CC2)C2CC2)cc2c3c(ncn3C)c(Nc3cc(C)n(C)n3)nc21
In short: as §1

[12] = compound: CCn1cc(-c2ccnc3[nH]c(-c4cccc(CN(C)C)c4)cc23)c(-c2ccc(NC(=O)N(C)C)cc2)n1
In short: as §1

[13] = compound: CN1CCC(CNc2ccc3ncc(-c4cccc(OC(F)(F)F)c4)n3n2)CC1
In short: as §1

saracatinib = compound: CN1CCN(CCOc2cc(OC3CCOCC3)c3c(Nc4c(Cl)ccc5c4OCO5)ncnc3c2)CC1 [saracatinib]
In short: as §1

sotrastaurin = compound: CN1CCN(c2nc(C3=C(c4c[nH]c5ccccc45)C(=O)NC3=O)c3ccccc3n2)CC1 [sotrastaurin]
In short: as §1

Sequence of UniProt Q9BXS6 (Q9BXS6 whole entry, looked up): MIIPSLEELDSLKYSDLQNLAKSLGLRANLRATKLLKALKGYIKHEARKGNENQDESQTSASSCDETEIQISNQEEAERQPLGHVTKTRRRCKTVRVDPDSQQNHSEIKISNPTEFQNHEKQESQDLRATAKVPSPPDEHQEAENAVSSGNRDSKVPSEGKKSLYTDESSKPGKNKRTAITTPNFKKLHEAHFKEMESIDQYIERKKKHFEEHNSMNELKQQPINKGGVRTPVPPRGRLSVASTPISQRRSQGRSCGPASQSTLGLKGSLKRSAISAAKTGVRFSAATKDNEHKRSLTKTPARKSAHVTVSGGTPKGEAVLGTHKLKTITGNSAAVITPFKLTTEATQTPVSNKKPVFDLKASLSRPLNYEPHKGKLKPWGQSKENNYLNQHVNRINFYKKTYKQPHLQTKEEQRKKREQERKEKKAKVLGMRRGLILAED
Sequence of UniProt Q9Y530 (Q9Y530 whole entry, looked up): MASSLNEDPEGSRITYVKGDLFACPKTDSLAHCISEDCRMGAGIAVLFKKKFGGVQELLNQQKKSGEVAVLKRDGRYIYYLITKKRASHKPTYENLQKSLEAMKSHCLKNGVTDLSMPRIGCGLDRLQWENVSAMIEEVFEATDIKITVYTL
Sequence of UniProt Q8TE04 (Q8TE04 whole entry, looked up): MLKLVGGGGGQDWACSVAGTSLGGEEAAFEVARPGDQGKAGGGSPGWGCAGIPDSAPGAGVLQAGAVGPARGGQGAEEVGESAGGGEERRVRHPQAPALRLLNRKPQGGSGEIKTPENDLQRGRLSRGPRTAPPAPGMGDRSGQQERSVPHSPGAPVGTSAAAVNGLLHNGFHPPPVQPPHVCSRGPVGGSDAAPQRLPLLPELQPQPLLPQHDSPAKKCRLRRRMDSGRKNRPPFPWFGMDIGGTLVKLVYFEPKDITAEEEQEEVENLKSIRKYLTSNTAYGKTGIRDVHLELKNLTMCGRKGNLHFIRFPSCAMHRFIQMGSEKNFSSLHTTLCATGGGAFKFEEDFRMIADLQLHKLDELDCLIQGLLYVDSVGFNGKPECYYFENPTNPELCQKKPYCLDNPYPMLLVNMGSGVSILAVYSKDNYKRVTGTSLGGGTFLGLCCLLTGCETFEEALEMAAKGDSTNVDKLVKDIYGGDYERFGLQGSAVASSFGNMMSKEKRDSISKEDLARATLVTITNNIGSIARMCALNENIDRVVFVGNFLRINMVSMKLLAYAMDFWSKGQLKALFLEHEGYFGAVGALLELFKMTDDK
Sequence of UniProt O94916 (O94916 whole entry, looked up): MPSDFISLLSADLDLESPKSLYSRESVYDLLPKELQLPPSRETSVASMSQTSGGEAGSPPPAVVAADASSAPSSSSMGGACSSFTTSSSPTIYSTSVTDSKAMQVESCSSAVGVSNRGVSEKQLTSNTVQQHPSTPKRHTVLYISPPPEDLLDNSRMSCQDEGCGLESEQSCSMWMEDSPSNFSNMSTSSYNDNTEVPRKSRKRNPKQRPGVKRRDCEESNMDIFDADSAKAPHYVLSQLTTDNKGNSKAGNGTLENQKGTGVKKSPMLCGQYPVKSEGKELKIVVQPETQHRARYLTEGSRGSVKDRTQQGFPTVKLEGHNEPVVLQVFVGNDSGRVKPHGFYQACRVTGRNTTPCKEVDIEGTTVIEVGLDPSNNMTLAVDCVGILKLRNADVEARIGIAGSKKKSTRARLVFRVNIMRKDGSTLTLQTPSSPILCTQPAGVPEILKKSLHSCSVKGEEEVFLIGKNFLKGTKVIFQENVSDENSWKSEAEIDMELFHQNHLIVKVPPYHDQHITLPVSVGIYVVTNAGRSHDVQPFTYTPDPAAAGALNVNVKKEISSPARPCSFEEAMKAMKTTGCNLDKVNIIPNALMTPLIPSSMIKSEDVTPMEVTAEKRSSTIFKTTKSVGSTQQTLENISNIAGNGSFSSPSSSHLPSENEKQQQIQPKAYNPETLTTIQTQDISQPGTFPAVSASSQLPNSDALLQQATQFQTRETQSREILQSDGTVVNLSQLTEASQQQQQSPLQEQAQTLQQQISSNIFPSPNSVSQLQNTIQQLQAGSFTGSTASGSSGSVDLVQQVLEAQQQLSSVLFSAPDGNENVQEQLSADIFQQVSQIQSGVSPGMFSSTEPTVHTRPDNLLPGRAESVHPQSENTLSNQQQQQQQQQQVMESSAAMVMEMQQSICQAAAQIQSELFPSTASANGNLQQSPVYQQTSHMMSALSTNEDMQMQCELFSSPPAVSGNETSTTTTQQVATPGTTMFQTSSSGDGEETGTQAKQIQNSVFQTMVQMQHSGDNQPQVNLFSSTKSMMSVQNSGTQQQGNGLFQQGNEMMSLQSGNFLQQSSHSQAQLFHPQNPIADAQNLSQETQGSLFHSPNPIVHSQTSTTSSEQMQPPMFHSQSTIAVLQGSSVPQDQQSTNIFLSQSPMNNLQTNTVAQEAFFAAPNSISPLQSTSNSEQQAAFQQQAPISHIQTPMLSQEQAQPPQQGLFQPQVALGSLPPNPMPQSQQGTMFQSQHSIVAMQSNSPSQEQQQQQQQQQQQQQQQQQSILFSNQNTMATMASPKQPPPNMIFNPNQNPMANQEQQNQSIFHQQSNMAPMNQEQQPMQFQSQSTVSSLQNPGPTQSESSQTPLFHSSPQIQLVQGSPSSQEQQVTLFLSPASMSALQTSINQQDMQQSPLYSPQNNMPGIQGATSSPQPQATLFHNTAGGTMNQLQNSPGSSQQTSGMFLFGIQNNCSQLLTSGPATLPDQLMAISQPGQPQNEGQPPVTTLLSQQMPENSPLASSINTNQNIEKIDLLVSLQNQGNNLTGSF
Sequence of UniProt Q6N063 (Q6N063 whole entry, looked up): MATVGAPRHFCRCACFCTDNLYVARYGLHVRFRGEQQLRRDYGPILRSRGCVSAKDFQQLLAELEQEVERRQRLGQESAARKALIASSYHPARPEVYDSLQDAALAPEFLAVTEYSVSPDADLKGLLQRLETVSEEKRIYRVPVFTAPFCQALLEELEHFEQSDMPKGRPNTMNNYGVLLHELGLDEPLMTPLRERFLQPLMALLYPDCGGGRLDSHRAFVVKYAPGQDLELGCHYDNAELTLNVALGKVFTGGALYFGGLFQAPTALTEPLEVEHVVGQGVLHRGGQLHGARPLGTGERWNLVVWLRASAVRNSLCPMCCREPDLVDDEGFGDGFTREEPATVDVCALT
Sequence of UniProt P80303 (P80303 whole entry, looked up): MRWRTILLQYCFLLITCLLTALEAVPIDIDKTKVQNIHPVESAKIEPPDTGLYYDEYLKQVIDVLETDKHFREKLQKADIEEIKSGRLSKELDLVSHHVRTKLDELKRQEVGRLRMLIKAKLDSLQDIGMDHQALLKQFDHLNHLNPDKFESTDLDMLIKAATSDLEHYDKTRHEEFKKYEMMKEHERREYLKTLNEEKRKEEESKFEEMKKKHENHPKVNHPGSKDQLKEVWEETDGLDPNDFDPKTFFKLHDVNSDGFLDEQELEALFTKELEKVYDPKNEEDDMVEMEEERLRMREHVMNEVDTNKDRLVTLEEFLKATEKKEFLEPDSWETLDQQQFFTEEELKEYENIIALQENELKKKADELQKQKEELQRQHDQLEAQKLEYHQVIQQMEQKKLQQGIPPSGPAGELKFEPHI

| Target | log2 fold change (ibrutinib) | log2 fold change [1] | log2 fold change (ralimetinib) | log2 fold change [2] | log2 fold change [3] | log2 fold change [4] | log2 fold change [5] | log2 fold change [6] | log2 fold change [7] | log2 fold change [8] | log2 fold change (vemurafenib) | log2 fold change [9] | log2 fold change (barasertib) | log2 fold change [10] | log2 fold change (volasertib) | log2 fold change [11] | log2 fold change [12] | log2 fold change [13] | log2 fold change (saracatinib) | log2 fold change (sotrastaurin) |
| --- | --- | --- | --- | --- | --- | --- | --- | --- | --- | --- | --- | --- | --- | --- | --- | --- | --- | --- | --- | --- |
| NUSAP1 (UniProt Q9BXS6) | -0.003 | -0.022 | 0.023 | -0.014 | -0.006 | -0.02 | -0.017 | -0.004 | 0.016 | -0.023 | 0.001 | 0.009 | -0.002 | 0.073 | 0.004 | -0.009 | -0.399 (active) | 0.189 | 0.019 | -0.001 |
| PANK1 (UniProt Q8TE04) | -0.031 | -0.007 | 0.04 | -0.003 | -0.079 | 0.045 | -0.068 | -0.035 | -0.025 | 0.064 | 0.086 | 0.036 | 0.097 | -0.231 | -0.063 | 0.056 | 0.226 | -0.253 | 0 | 0.052 |
| NFAT5 isoform 5 (UniProt O94916) | -0.027 | -0.029 | -0.017 | 0.129 | 0.003 | 0.112 | -0.008 | -0.081 | -0.004 | 0.032 | 0.019 | -0.007 | -0.041 | 0.043 | -0.016 | 0.042 | -0.003 | 0.044 | 0.038 | 0.044 |
| NUCB2 (UniProt P80303) | 0.025 | 0.002 | -0.023 | 0.01 | 0.009 | 0.04 | -0.006 | 0 | -0.015 | -0.014 | 0.01 | -0.009 | -0.004 | 0.052 | 0.022 | -0.008 | 0.338 (active) | -0.084 | 0.015 | -0.026 |
| OGFOD2 (UniProt Q6N063) | 0.002 | 0.023 | -0.012 | -0.018 | -0.125 | -0.023 | 0.025 | -0.04 | -0.029 | -0.023 | 0.024 | 0.173 | 0.005 | -0.147 | -0.062 | -0.023 | -0.042 | 0.071 | -0.047 | 0.039 |
| N4BP2 (UniProt Q86UW6) | 0.094 | -0.041 | 0.038 | -0.053 | 0.047 | 0.03 | -0.011 | -0.005 | -0.034 | -0.027 | -0.001 | 0.052 | -0.018 | 0.029 | -0.014 | 0 | -0.336 (active) | 0.029 | 0.018 | 0.05 |
| OARD1 (UniProt Q9Y530) | -0.013 | 0.003 | 0.003 | 0.002 | -0.01 | -0.027 | -0.046 | 0.032 | 0.035 | 0.011 | -0.011 | 0.004 | -0.01 | -0.01 | -0.031 | 0.022 | -0.056 | -0.034 | 0.006 | 0.002 |
| NCOR2 (UniProt C9J0Q5) | -0.002 | -0.001 | -0.026 | -0.056 | -0.034 | 0.046 | 0.022 | -0.064 | -0.014 | -0.04 | 0.006 | 0.021 | 0.024 | 0.009 | 0.009 | 0.056 | 0.019 | 0.036 | -0.026 | 0.032 |
